# Test results as given in PubChem BioAssay (EPA / NIEHS).
# Results filed as inconclusive are left out. The source made the active and inactive calls. Rule for the calls: active = hit-call score of the fitted dose curve at least 0.9, where 1 is the maximum; inconclusive = response in the unintended direction; inactive = score below 0.9.
# Read-out: organic anion transporter (SLCO1B1), SLCO1B1 (gene 10599)
# Test: CLD_SLCO1B1_6hr: CellzDirect (CLD) Gene Expression Assay for organic anion transporter (SLCO1B1) at 6 hours (AID 2283668);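 note: active means mRNA induction above DMSO baseline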
# Protocol: CLD_6hr is a cell-based, multiplexed-readout assay that uses hepatocyte, a human liver primary cell, with measurements taken at 6 hours after chemical dosing in a 96-well plate.CLD_SLCO1B1_6hr is one of 16 assay component(s) measured or calculated from the CLD_6hr assay. It is designed to make measurements of mRNA induction, a form of inducible reporter, as detected with chemiluminescence signals by Quantitative Nuclease Protection Assay (qNPA) technology.Data from the assay component CLD_SLCO1B1_6hr was analyzed at the endpoint, CLD_SLCO1B1_6hr, in the positive analysis fitting direction relative to DMSO as the negative control and baseline of activity. Using a type of inducible reporter, gain-of-signal activity can be used to understand changes in the reporter gene as they relate to the gene SLCO1B1. Furthermore, this assay endpoint can be referred to as a primary readout. To generalize the intended target to other relatable targets, this assay endpoint is annotated to the transporter intended target family, where subfamily is organic anion transporter.
# Human hepatocyte cultures were treated daily for two consecutive days with fresh dosing solutions containing appropriate concentrations of the 320 ToxCast chemicals (chemical identities were blinded to CellzDirect and other ToxCast collaborators), vehicle control (0.2% DMSO), and positive control inducers as summarized in Table 1. Due to the large number of treatment groups and chemicals examined, the ToxCast chemicals were divided into two groups (spanning two independent cultures of hepatocytes from separate donor preparations (Hu778: ToxCast plates 1 and 2; Hu776: ToxCast plates 3 and 4). Each preparation of human hepatocyte cultures was treated with respective vehicle control, medium only control, set of six positive controls/reference chemicals for the five hepatic receptor pathways, and a subset of eight of the ToxCast chemicals (indoxacarb, pyrithiobac-sodium, norflurazon, cyhalofop-butyl, methomyl, thiram, acetochlor, and propiconazole). These replicate data, coupled with internal replicates designed within the blinded ToxCast chemical library, provided additional data to evaluate interindividual differences between hepatocyte preparations and their potential impact on chemical profiles.Cell morphology and integrity were evaluated using phase-contrast microscopy as an indicator of hepatocyte cell health (Tyson & Green, 1987). Cultures for each treatment group (i.e., media, vehicle [0.2% DMSO], positive control inducers [multiple concentrations], and the ToxCast chemicals [multiple concentrations]) were observed and cell morphology was assessed relative to vehicle control cultures at each harvest time point (0, 6, 24, or 48 h). […] Images were evaluated at the conclusion of the study to assess changes in cell integrity and account for the effects of chemical exposure on uncharacteristic changes in concentration-dependent gene expression profiles. The results from these determinations of apparent cytotoxicity were annotated (yes/no) alongside the corresponding qNPA data for reference.At the conclusion of each treatment period, hepatocyte cultures (96-well) were washed with 1 volume of HBSS, lysed by addition of 25 ul ArrayPlate lysis buffer (HTG, Tucson, AZ), and 70 ul/well of Denaturation Oil, denatured by incubation at 95C for 10 min, and frozen at approximately -70C until analysis by nuclease protection assay (qNPA) (Roberts et al., 2007). For qNPA analysis, cell lysates were thawed at 50C for approximately 30 min, qNPA probes were added, and samples were incubated at 95C for 10 min to begin the detection process by denaturing the target RNA, dissociating the duplexes and secondary structure hybridization. At the conclusion of the hybridization period, S1 nuclease reagent was added to each sample to digest all nonprotected nucleotides at 50C for 60-90 min. […]
row,SMILES,outcome
1,CCNC(=O)NC(=O)C(C#N)=NOC,inactive
2,COP(=O)(OC)O/C(C)=C/C(=O)N(C)C,inactive
3,C=CCOC(=O)C(C)(C)OC(=O)c1cc(-n2c(=O)cc(C(F)(F)F)n(C)c2=O)ccc1Cl,inactive
4,CC1(C)C(C=C(Cl)Cl)C1C(=O)OC(C#N)c1cccc(Oc2ccccc2)c1 (stereo not drawn),inactive
5,CN=C=S,inactive
6,CCN(CC)c1nc(C)cc(OP(=S)(OC)OC)n1,inactive
7,CO/N=C(/C1=NOCCO1)c1ccccc1Oc1ncnc(Oc2ccccc2Cl)c1F,inactive
8,COCc1cnc(C2=NC(C)(C(C)C)C(=O)N2)c(C(=O)O)c1 (stereo not drawn),inactive
9,COCC(=O)N(c1c(C)cccc1C)C(C)C(=O)OC (stereo not drawn),inactive
10,CSC(=O)c1c(C(F)F)nc(C(F)(F)F)c(C(=O)SC)c1CC(C)C,inactive
11,Cc1ccc(N=CN(C)C=Nc2ccc(C)cc2C)c(C)c1,inactive
12,CC(C)N1C(=O)c2ccccc2NS1(=O)=O,inactive
13,CCCN(CC)CC1COC2(CCC(C(C)(C)C)CC2)O1 (stereo not drawn),inactive
14,CCOC(=O)C(C)OC(=O)c1cc(Oc2ccc(C(F)(F)F)cc2Cl)ccc1[N+](=O)[O-] (stereo not drawn),inactive
15,O=P(O)(O)CCCl,inactive
16,N#Cc1c(Cl)cccc1Cl,inactive
17,CCOc1nc(F)cc2nc(S(=O)(=O)Nc3c(Cl)cccc3Cl)nn12,inactive

row,SMILES,outcome
1,Clc1nc(Cl)nc(Nc2ccccc2Cl)n1,inactive
2,CCCCC(O)(Cn1cncn1)c1ccc(Cl)cc1Cl (stereo not drawn),inactive
3,CCCCOCN(C(=O)CCl)c1c(CC)cccc1CC,inactive
4,CS(=O)(=O)c1cc(C(F)(F)F)ccc1C(=O)c1cnoc1C1CC1,inactive
5,CC(C)C1(C)N=C(c2ncccc2C(=O)O)NC1=O (stereo not drawn),inactive
6,O=c1n(Cl)c(=O)n(Cl)c(=O)n1Cl,inactive
7,CCCCC(C#N)(Cn1cncn1)c1ccc(Cl)cc1 (stereo not drawn),inactive
8,CCCC(=NOCC)C1=C(O)CC(CC(C)SCC)CC1=O (stereo not drawn),inactive
9,Nc1c(Cl)c(F)nc(OCC(=O)O)c1Cl,inactive
10,CC1(C)CCC(=Cc2ccc(Cl)cc2)C1(O)Cn1cncn1 (stereo not drawn),inactive
11,COCC(C)N(C(=O)CCl)c1c(C)csc1C (stereo not drawn),inactive
12,Clc1cccc(C(Cl)(Cl)Cl)n1,inactive
13,CCOP(=O)(OCC)Oc1nc(Cl)c(Cl)cc1Cl,inactive
14,COC(=O)c1c(C(F)F)nc(C(F)(F)F)c(C2=NCCS2)c1CC(C)C,inactive
15,COc1cc(OC)nc(NC(=O)NS(=O)(=O)c2ncccc2OCC(F)(F)F)n1,inactive
16,OC(c1ccc(Cl)cc1)(c1ccc(Cl)cc1)C(Cl)(Cl)Cl,inactive
